# IL-1B inflam inh = inflammasome signaling inhibition, IL-1 beta readout; THP-1 LPS/ATP IL-1B secretion, AlphaLISA, 16 h; active compounds read low; activity change, % at 57.5 µM; hit rate 4.7% among 360,000; AID 743279; in the data active means activity change below about -50%; inconclusive means mostly about -30% to -49%
#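 Secreted IL-1B measured by AlphaLISA bead assay after 16 h compound exposure of THP-1 cells; compounds (final up to 57.5 uM) added 1 h before LPS (250 ng/mL) and ATP (1.25 mM) stimulation; lower signal means less secretion.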
# DT40 TDP1 no CPT = qHTS for Inhibitors of human tyrosyl-DNA phosphodiesterase 1 (TDP1): qHTS in cells in absence of CPT. DT40 Tdp1-/- hTDP1 cells, no CPT, ATP luminescence, 48 h. hit rate 15% among 420,000. Potency, µM (highest dose often 46.2 µM), for inactives: at the highest dose activity change, negative = growth inhibition, actives largely listed as inhibitors. AID 686978, 2013; further: potency means the concentration at half of the fitted maximal effect; nearly all actives have a fitted effect of over 55% in size
#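 Stably hTDP1-transfected Tdp1-null chicken DT40 cells were treated with library compounds minus camptothecin and grown for at least 48 hr at 37 °C, after which cellular ATP was quantified by luminescence.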
# HT1080-NT tox = kills 2HG-producing HT-1080-NT fibrosarcoma cells; hit rate 1.6% among 360,000; Potency, µM (highest dose often 46.1 µM), for the others: top-dose activity, negative = less viability, actives largely listed as cytotoxic; HT-1080-NT fibrosarcoma viability, CellTiter-Glo ATP luminescence, 48 h;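 further: NT is the 2HG producing partner of a matched IDH1 knockdown line; potency means the concentration at half of the fitted maximal effect; 0% = DMSO-treated cells and -100% = media-only wells without cells; nearly all actives have a fitted effect of over 55% in size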
#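 Luminescent CellTiter-Glo readout after 48 hours of compound exposure at 37 degrees C defined viability of HT-1080-NT cells. Activity was normalized to DMSO wells and cell-free media wells; concentration-response curves were fitted and assigned curve classes.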
# DT40 TDP1 CPT = growth inhibition of DT40 Tdp1-/-;hTDP1 cells with camptothecin (screen for TDP1 inhibitors); chicken DT40 Tdp1-/-;hTDP1 cells + 20 nM CPT, ATP luminescence, 48 h; Potency, µM (doses to about 46.2 µM), inactives show top-dose activity change, negative = growth inhibition, usual class: inhibitors; hit rate 12% among 420,000; AID 686979; further: potency means the concentration at half of the fitted maximal effect; nearly all actives have a fitted effect of over 55% in size
#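 Chicken DT40 Tdp1-/- cells complemented with human TDP1, 400 cells/well, exposed to compounds plus 20 nM camptothecin for at least 48 h at 37 C; viability read as ATP content by CellTiter-Glo luminescence.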
# HT1080 IDH1KD tx = HT-1080 IDH1 knockdown cell toxicity (counter line). HT-1080 IDH1 knockdown viability, ATP luminescence, 48 h. Potency, µM (series often up to 46.1 µM), without a hit: at the top dose activity, negative = toxicity, actives largely listed as cytotoxic. hit rate 2% among 360,000;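 further: potency means the concentration at half of the fitted maximal effect; 0% = DMSO wells and -100% = cell-free medium wells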
#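 Assay cells: HT-1080 with IDH1 knockdown, 750 per well, RPMI/5% FBS. Exposure: 48 h at 37 °C following 2 h pre-incubation. Read: CellTiter-Glo luminescence; fitted concentration-response, curve class assigned.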
# ELG1 DNA repair = blocks ELG1-dependent DNA repair in HEK293T cells. hit rate 2.3% among 330,000. Potency, µM (series often up to 46.1 µM), without a hit: at the highest dose activity change, negative = inhibition, actives largely listed as inhibitors. AID 504467. HEK293T ELG1-luciferase reporter, luminescence, 16 h; DNA damage induced by 5-fluorouridine; further: potency means the concentration at half of the fitted maximal effect; nearly all actives have a fitted effect of over 55% in size
#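 Reporter activity after DNA damage by 5-fluorouridine is monitored. Compound-treated cells incubate 16 hr at 37 °C, then ONE-Glo is added for 30 min before luminescence reading.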
# * = called active by the depositor; ? = inconclusive; . = no result shown; ! = a repeat was not active. A selection: hits, their analogues and other compounds. The true share with any hit is near 19%. Unless noted, the call rests on the fitted dose curve; in most records, active means well fitted curve in the direction sought with a large enough effect; inconclusive means small, poorly fitted or top-dose-only effect, or another doubt; inactive means no such curve, though single readings can be large; an effect the other way counts as inactive or inconclusive. Unless noted, on the % scale 0 is the no-effect control and ±100 the full control effect.
SMILES,IL-1B inflam inh,DT40 TDP1 no CPT,HT1080-NT tox,DT40 TDP1 CPT,HT1080 IDH1KD tx,ELG1 DNA repair
COc1cc(=O)n2c(c1C(=O)NCc1ccsc1)CCN(Cc1nc3ccccc3[nH]1)CC2,.,0%,.,-10%,.,.
NC(=S)N/N=C/c1ccc(-c2cc(Cl)cc(Cl)c2)o1,-18,2.1µM*,5%,5.8µM*,8%,.
Cc1ccc(OCCCn2ccnc2)cc1C,-5,18µM*,1%,?,3%,-5%
O=C(COC(=O)/C=C/c1cc(Br)ccc1F)NC1CC1,-9,-14%,1%,9%,8%,-11%
Cc1cccc(N2C(=O)C=CC2=O)c1,-9,4.6µM*,3%,2.6µM*,7%,.
COc1ccc(C(=O)N2N=C(c3cccs3)CC2c2ccccc2O)cc1 (centres undefined),25,13µM*,?,-4%,?,?
CC1CCCN(C(=O)c2cc3c(=O)n(C)c4ccccc4c3s2)C1 (centres undefined),.,0%,.,-4%,.,.
CCC(C)n1c(SCC(=O)Nc2cc(C(C)(C)C)nn2-c2ccccc2)nc2ccccc2c1=O (centres undefined),-29,26µM*,-23%,?,-22%,-25%
COc1ccc(NS(=O)(=O)c2cc(N)ccc2N2CCCCC2)cc1,11,-12%,-5%,?,0%,9%
COc1ccc(N2CCN(C(CNC(=O)C(=O)NCCC3=CCCCC3)c3ccco3)CC2)cc1 (centres undefined),8,?,-1%,?,0%,7%
O=S(=O)(c1ccc(NC(=S)NCc2cccnc2)cc1)N1CCCCC1,13,6.5µM*,?,8.2µM*,10µM*,?
Cc1ccc2nc3sc(C(=O)NCc4ccco4)c(N)c3cc2c1,-8,-1%,-15%,-11%,-18%,?
O=C(CCC(=O)OCC(=O)c1ccc(Cl)cc1)Nc1ccc(Oc2ccccc2)cc1,.,-10%,.,-3%,.,.
Cc1cc(=O)oc2cc(Oc3ccc([N+](=O)[O-])cc3[N+](=O)[O-])ccc12,-104*,4.6µM*,-2%,5.2µM*,?,?
COc1ccc(-n2nnnc2/C=C\Nc2ccccc2C(=O)c2ccccc2)cc1,47,5.8µM*,5.8µM*,7.3µM*,5.2µM*,-9%
CSCCC(NS(=O)(=O)c1ccc(Br)cc1)C(=O)OCC(=O)NC1CC1 (centres undefined),15,0%,11%,6%,10%,-3%
CCOC(=O)Cc1csc(N/C(=N/S(=O)(=O)c2ccc(Cl)cc2)c2ccccc2)n1,1,29µM*,-6%,?,-5%,-1%
COc1ccc2c(c1)OC[C@H]1[C@H]2N2C(=O)c3ccccc3NC(=O)[C@@]2(C)[C@H]1c1ccccc1,-78*,?,?,?,?,-16%
C[C@H]1COC(=O)[C@H](CC(=O)OC(C)(C)C)C/C=C\C[C@@H](CC(=O)N[C@@H](CO)Cc2ccccc2)C(=O)N1,-3,?,-1%,?,8%,-27%
OC[C@H]1O[C@@H](n2cnc3c(Nc4ccccc4)ncnc32)[C@H](O)[C@@H]1O,-20,0%,0%,6%,-9%,?
CC(C)n1c(NCc2nc3ccccc3n2C)nc2ccccc21,-16,-12%,0%,-8%,-6%,6%
Cc1[nH]c2ccccc2c1SCCNC(=O)c1ccc(Br)o1,-82*,?,-12%,-16%,-10%,?
Cc1ccc2nc(N3CCN(c4ccccc4F)CC3)c(C=O)c(=O)n2c1,0,10%,0%,-12%,0%,7%
O=c1cc(CN(Cc2ccccc2)Cc2ccccc2)c2c(ccc3ccccc32)o1,42,?,7%,29µM*,5%,.

# Source: PubChem BioAssay
